Results: PubChem BioAssay AID1345082 (National Center for Advancing Translational Sciences (NCATS), 2018)
Out of some 94,000 compounds screened, about 4,000 (4.3%) were called active. About 29% were inconclusive and are not listed. Shown is part of a subset that was picked to be rich in actives. A number with no mark means an inactive call. Calls come from the whole dose curve; as a rule, active = well fitted inhibition curve with a large enough effect; inconclusive = small, poorly fitted or top-dose-only effect; inactive = no such curve, though single readings can be large or run the other way.

test: Cytotoxic Profiling in NIH 3T3 Cell Line of Diverse Libraries Using Quantitative High-Throughput Screening; conditions: NIH 3T3 viability, CellTiter-Glo ATP luminescence, 48-72 h; series mostly up to 96.7 µM; activity change, negative = cytotoxicity: at the top concentration; note: nearly all actives have a fitted effect of over 55% in size
Summary of the method: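 NIH 3T3 cells at 400 cells/well received 23 nL of compound by pintool and were incubated 48 or 72 h at 37 °C. Viability was read as ATP-coupled CellTiter-Glo luminescence.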
% is set by controls: 0 for no effect and ±100 for the full control effect; potency is the fitted concentration of half-maximal effect.

Structure (SMILES) | Potency | outcome | activity change, negative = cytotoxicity
Cc1cnc(C2CCC2)n1CCNS(=O)(=O)c1cc(F)ccc1F | – | – | 0.793%
Cc1ccccc1S(=O)(=O)N1C[C@@H]2CCCN3CCC[C@@H]([C@H]23)[C@H]1CCCC(=O)N1CCOCC1 | – | – | 1.31%
O=c1c2c(n(Cc3ccccc3)n1-c1ccccc1)CN(Cc1ccn[nH]1)CC2 | 89.1 µM (active) | – | –
O=C(CCc1conc1-c1ccccc1F)NCc1cccc(Cl)c1 | – | – | -26.3%
Cc1ccc2c(n1)N(C)[C@H](CO)CCN(Cc1cccc(Cl)c1)C2 | – | – | -25.8% [at 174 µM]
Cn1nccc1C(=O)NC1CCCN(c2cc(-c3ccc(F)cc3)[nH]n2)C1 (centres undefined) | – | – | -29.7%
CC1(C)[C@H](Cc2cc(CC3CCCCC3)on2)C[C@@H]1NC1CCOCC1 | 31.6 µM (active) | – | –
CC(=O)Nc1ccc(C2(C(=O)NCCCN3CCOCC3)CCCCC2)cc1 | – | – | 0.268%
Cc1cc(C(=O)N[C@H](C)c2c(-c3ccc(F)cc3)noc2C(=O)O)nn1C | – | inactive [at 138 µM] | –
CC(C)(C)OCC1CN(Cc2cccs2)C(=O)c2cccnc2O1 (centres undefined) | – | – | -23.4%
CC(C)Cc1ccc(CN2CCC3(CC2)Cc2ccccc2CNC3=O)cc1 | 25.1 µM (active) | – | –
O=C(c1ccsc1)N1CCCCCC1c1nnc(-c2ccccc2)o1 (centres undefined) | – | – | -20.9%
COc1cccc(-c2cc(C(=O)Nc3cccc(Cl)c3)c3cnn(C)c3n2)c1 | – | – | -13.5%
CC(C)N1CC2(C1)C(=O)N(CCCN1CCCC1=O)C(=O)[C@@H]1C[C@@H](O)CN12 | – | – | 0.0127% [at 174 µM]
CCCOCCCNC(=O)c1c(C)noc1-c1cc(OC)c(OC)c(OC)c1 | – | – | -17.4%
O=c1[nH]c(C2CCCN([S+](=O)([O-])c3cccc(C(F)(F)F)c3)C2)nn1-c1ccc(F)cc1 (centres undefined) | – | – | -13.8%
COCC(=O)N[C@@H]1CN(Cc2ccc(F)c(OC)c2)C[C@H]1CO | – | – | -13.2%
COc1ccc(Cn2c(C3CCN(C(=O)Cc4ccsc4)CC3)n[nH]c2=O)cc1 | – | – | -9.33%
COc1ccc(-c2cccc(C(=O)N3CCN(C(=O)Cc4cccc(Cl)c4)CC3)c2)nn1 | – | inactive | –
COc1ncccc1CNC[C@H]1COCc2nc3cc(C(F)(F)F)ccc3n21 | – | inactive [at 138 µM] | –
Cc1noc(C2CC3(CCN(C(=O)c4sc(C)nc4C)CC3)CN2C)n1 (centres undefined) | – | – | -22.6%
CN(C)S(=O)(=O)N1CCCOCCNC(=O)[C@@H]2CCC[C@@H]21 | – | – | -8.75%
Cc1cc(Cl)ccc1-c1ccc(CN)cc1 | 31.6 µM (active) | – | –
O=C1NC2(CCCN([S+](=O)([O-])c3ccccc3)C2)COc2ccccc21 (centres undefined) | 22.4 µM (active) | – | –
Cc1nc(C(=O)N2CC[C@H](N3CCN(C)CC3)[C@H](CCCO)C2)cs1 | – | – | -11.8%

Structure (SMILES) | Potency | outcome | activity change, negative = cytotoxicity
Cc1nn(-c2ccccc2)c2c1C(C(C)C)N(C1CN(C(=O)c3ccc(Cl)nc3)C1)C2=O (centres undefined) | – | – | 2.41%
Cn1cnc(S(=O)(=O)N[C@H]2CCN(C(=O)CSCC(=O)O)[C@H](C(=O)N[C@H](Cc3ccccc3)C(N)=O)C2)c1 | – | – | 0.91%
O=C(Nc1cccc(Cl)c1)[C@@H]1C[C@@H](c2ccc(F)cc2)N([S+](=O)([O-])c2cccnc2)C1 | 35.5 µM (active) | – | –
Cc1cnc(CCNC(=O)c2ccco2)n1C1CCC1 | – | – | -12.6%
O=C(NCc1ccc2c(c1)OCO2)C1CN(C2CCCCC2)C(=O)N1 (centres undefined) | – | – | -28.4% [at 138 µM]
COc1cccc(NC(=O)Cn2c(-c3ccccc3)nc(C)cc2=O)c1 | – | – | -26.4%
CC(C)NC(=O)NC[C@H]1O[C@@H]2C[C@@H](CC(=O)NCc3nccn3C)O[C@@H]2[C@@H]1O | – | – | -20.6% [at 174 µM]
COc1ccc(CNC(=O)Cc2c[nH]c3ncc(-c4ccccc4)cc23)cc1OC | 39.8 µM (active) | – | –
COc1cccc(CC(=O)N2CCC(N3C(=O)CCC3C(=O)NCc3ccccc3)CC2)c1 (centres undefined) | – | – | -14.4%
O=C(NC1CCCN(Cc2ccc(-c3cncnc3)cc2)C1)C1CCCC1 (centres undefined) | – | – | -24.3%
O=C(NCc1ccncc1)c1csc(N2CCN(c3ccccc3F)CC2)n1 | – | – | -23.9%
Cc1[nH]ncc1CNC(=O)C1CCN(c2cnn(CC3CC3)c(=O)c2)C1 (centres undefined) | – | – | 3.61%
CS(=O)(=O)N1Cc2ccccc2CC2(CCN(Cc3ccncc3)C2)C1 (centres undefined) | – | – | -28.9%
Cc1ccccc1NC(=O)Nc1ccnn1C1CCN(C(=O)CCN)CC1 | – | – | -3.4%
Cc1nn(-c2ccc(C(C)C)cc2)c(C)c1[C@@H]1C=C[C@@H](NC(=O)Nc2ccccc2)C1 | 50.1 µM (active) | – | –
Cc1nc(N2CCC(C(=O)NCc3ccc(C(C)C)cc3)CC2)cc(C(F)(F)F)n1 | 25.1 µM (active) | – | –
COc1cncc(-c2cccc(COc3ccc4c(cnn4CC[S+](C)(=O)[O-])c3)c2)c1 | 56.2 µM (active) | – | –
O=C(NCC1CCOCC1)C1COc2ccccc2O1 (centres undefined) | – | – | 0.377%
Cc1c[nH]c(CN2CCCC(CCc3ccc(F)cc3F)C2)c(C)c1=O (centres undefined) | 50.1 µM (active) | – | –
CNC(=O)C1CCN(c2nccc(Nc3ccccc3F)n2)CC1 | – | – | -43.4% [at 138 µM]
Cc1ccc(-c2cc(N3CCC(CNC(=O)c4ccc(N(C)C)cc4)CC3)n[nH]2)cc1 | – | – | -29.1%
CN(C)C(=O)c1ccc2oc(-c3ccnc(Cl)c3)nc2c1 | 28.2 µM (active) | – | –
CC(C)(CC(=O)O)CC(=O)N[C@H]1CO[C@H]2[C@@H]1OC[C@@H]2n1nnnc1-c1ccccc1 | – | inactive [at 138 µM] | –
COc1ccc2nc3n(c2c1)[C@@H](CNC(=O)c1cnccn1)COC3 | – | inactive [at 138 µM] | –
